Bioassay records from PubChem.
BoNT F protease: blocks Botulinum neurotoxin F light chain protease. Multiplex microsphere protease cleavage assay, flow cytometry. inhibition, % at 10 µM. 360,000 tested, 0.22% active; in the data active means inhibition above about 35%, passing the limit was not always enough; inconclusive means no clear call, values can overlap the other calls; further: plate controls were buffer without enzyme for full effect and enzyme alone for no effect
Autofluor counter: compound fluorescence in toxin protease inhibitor counterscreen; AID 624483; compound autofluorescence counterscreen, microsphere flow cytometry; hits give high values; fluorescence intensity (test concentration not listed); 360,000 tested, 3.1% active; in the data active means fluorescence intensity above about 16000; inconclusive means no clear call, values can overlap the other calls
BoNT A protease: BoNT A light chain protease inhibition | multiplex microsphere protease substrate cleavage, flow cytometry | inhibition, % at 10 µM | 360,000 tested, 0.17% active | AID 588499; further: plate controls were buffer without enzyme for full effect and enzyme alone for no effect
Anthrax LF prot: anthrax lethal factor protease inhibition | multiplex microsphere protease cleavage assay, LF | inhibition, % at 10 µM | 360,000 tested, 0.12% active; further: plate controls were buffer without enzyme for full effect and enzyme alone for no effect
Numbers without * were called inactive. Shown are actives, neighbours in structure and some others; about 3.5% of the full set was active somewhere. Unless noted, no stated cut-off is given here; in the data, active means inhibition above about 30%; inconclusive means no clear call, values can overlap the other calls; inactive means below that.

What do the screens show for `CCOC(=O)N(C)c1ccc(C(O)(C(=O)OCC)C(F)(F)F)cc1` (configuration not stated)?
BoNT F protease: 0; Autofluor counter: 22785*; BoNT A protease: -1; Anthrax LF prot: -1

Results for O=C(Oc1ccccc1C(=S)N1CCOCC1)c1cccc([N+](=O)[O-])c1 ?
BoNT F protease: -1; Autofluor counter: 5946; BoNT A protease: -1; Anthrax LF prot: 0

What do the screens show for `O=C(Nc1cccc(F)c1)C1CCN(C(=O)c2ccc(Br)cc2)CC1`?
BoNT F protease: -1; Autofluor counter: 23473*; BoNT A protease: -1; Anthrax LF prot: 1

Results for CC(=O)NC(Cc1ccccc1)C(=O)N1CCN(C(=O)c2cccs2)CC1 (configuration not stated) ?
BoNT F protease: 0; Autofluor counter: 16669*; BoNT A protease: 0; Anthrax LF prot: -3

How did CC(C)NC(=O)N(C)C[C@@H]1Oc2c(NC(=O)Nc3ccccc3)cccc2C(=O)N([C@H](C)CO)C[C@H]1C do in these assays?
BoNT F protease: -2; Autofluor counter: 3236; BoNT A protease: 0; Anthrax LF prot: 1

How did CCN(CC)S(=O)(=O)c1ccc(F)c(C(=O)NCCC(C)C)c1 do in these assays?
BoNT F protease: -2; Autofluor counter: 17171*; BoNT A protease: inconclusive; Anthrax LF prot: 1

Results for Cc1ccc(C(=O)OCC(=O)NCc2ccc(Cl)cc2Cl)o1 ?
BoNT F protease: -1; Autofluor counter: 5637; BoNT A protease: 0; Anthrax LF prot: -1

How did COc1ccc(CN2CCN(CCc3ccccc3)C(CCO)C2)c(Cl)c1OC (configuration not stated) do in these assays?
BoNT F protease: inconclusive; Autofluor counter: 3490; BoNT A protease: 1; Anthrax LF prot: 3

What do the screens show for `Cc1cc(C)cc(C(=O)NCC(=O)NNC(=O)CSc2ccccc2F)c1`?
BoNT F protease: -2; Autofluor counter: 3087; BoNT A protease: -1; Anthrax LF prot: -4

How did Cc1cc(C)cc(-n2nnnc2-c2cn(C)nc2C(F)(F)F)c1 do in these assays?
BoNT F protease: -5; Autofluor counter: 3287; BoNT A protease: 0; Anthrax LF prot: 2

How did COC(=O)c1ccc(COC(=O)[C@@H]2CC(O)CN2S(=O)(=O)c2ccccc2[N+](=O)[O-])cc1 (some centres not stated) do in these assays?
BoNT F protease: 2; Autofluor counter: inconclusive; BoNT A protease: -1; Anthrax LF prot: -1

How did CCOc1ccccc1-n1c(SCC(=O)NC)nnc1-c1ccco1 do in these assays?
BoNT F protease: -10; Autofluor counter: 17639*; BoNT A protease: -6; Anthrax LF prot: -6

Results for CCOC(=O)c1ccc(N=C2NC(=O)CS2)cc1 ?
BoNT F protease: 1; Autofluor counter: 23536*; BoNT A protease: -2; Anthrax LF prot: -2

How did O=C1C2C3c4ccccc4C(c4ccccc43)C2C(=O)N1/N=C/c1cccc(O)c1 (configuration not stated) do in these assays?
BoNT F protease: -4; Autofluor counter: 17348*; BoNT A protease: -2; Anthrax LF prot: -3

What do the screens show for `CC(C)CCN1C(=O)CCC1(C)C(=O)NC1CCCCCCC1` (configuration not stated)?
BoNT F protease: -1; Autofluor counter: 23125*; BoNT A protease: 0; Anthrax LF prot: -1

Results for O=[N+]([O-])c1cc(/C=N\Nc2nc(-c3ccccc3)cs2)ccc1O ?
BoNT F protease: -2; Autofluor counter: 4040; BoNT A protease: 0; Anthrax LF prot: -11

Results for Cc1ccc(C2C(C#N)=C(N)SC(N)=C2C#N)c(C)c1 ?
BoNT F protease: 71*; Autofluor counter: 7929; BoNT A protease: 40*; Anthrax LF prot: 28

What do the screens show for `COc1ccc(C(=O)Nc2nc3c(s2)Cc2cc(OC)ccc2-3)cc1`?
BoNT F protease: -8; Autofluor counter: 2805; BoNT A protease: 0; Anthrax LF prot: -4

Results for O=S1(=O)N[C@H](Cc2ccccc2)COc2cc(N3CCC[C@@H]3CO)ccc21 ?
BoNT F protease: 1; Autofluor counter: 4274; BoNT A protease: 0; Anthrax LF prot: -1

What do the screens show for `Cc1cccc(C)c1NC(=O)CNC(=O)CN1C(=O)NC2(CCc3ccccc32)C1=O` (configuration not stated)?
BoNT F protease: -1; Autofluor counter: 3238; BoNT A protease: 0; Anthrax LF prot: -5

Results for Cc1ccccc1NC(=O)Cc1nnc(SCC(=O)c2ccc(Br)cc2)n1C ?
BoNT F protease: 7; Autofluor counter: 18692*; BoNT A protease: inconclusive; Anthrax LF prot: -3

What do the screens show for `O=C(N/N=C/c1ccccn1)c1ccc(Cl)c(Cl)c1`?
BoNT F protease: -5; Autofluor counter: 4263; BoNT A protease: 0; Anthrax LF prot: 7
